Screening results as filed in PubChem BioAssay.
APEX1 inh: APE1 (human) endonuclease inhibition; 350,000 tested, 0.35% active; P27695; recombinant APE1, TAMRA/BHQ-2 abasic DNA cleavage fluorescence; Potency, µM (doses to about 65.8 µM), for inactives: at the highest dose activity change, negative = inhibition, actives largely listed as inhibitors;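 also: plate controls were vehicle for no effect and reference inhibitor for full effect; nearly all actives have a fitted effect of over 55% in size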
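Incision of a quenched TAMRA/BHQ-2 THF abasic-site duplex (50 nM) by 0.75 nM APE1, after 15 min compound preincubation, measured as fluorescence increase over three 60 s reads. Values normalized to buffer, DMSO and NSC13755 control wells.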
TRb SRC2 PPI: disrupts binding of human TR beta to SRC2. TRbeta-SRC2 peptide binding, fluorescence polarization; receptor liganded with 1 µM T3. AID 1469. P10828. 280,000 tested, 0.065% active. Potency, µM (highest dose often 106 µM), for inactives: top-dose activity change, negative = inhibition, hits mostly inhibitors;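 also: plate controls were bound peptide for no effect and peptide without receptor for full effect; nearly all actives have a fitted effect of over 50% in size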
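Decrease in fluorescence polarization of 20 nM Texas Red SRC2 coactivator peptide flagged inhibition of its binding to 0.6 uM TRb LBD; 1 uM T3 included, incubation 5 hr, ex 555/em 632 nm.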
WRN helicase inh: WRN helicase (human) inhibition; Q14191; WRN helicase unwinding, fluorescent forked duplex, kinetic; Potency, µM (titrated, usually from 114 µM), without a hit: top-dose activity change, negative = inhibition, actives largely listed as inhibitors; 360,000 tested, 0.46% active; AID 651768; also: nearly all actives have a fitted effect of over 55% in size
Target sequence (Q14191 whole entry, looked up): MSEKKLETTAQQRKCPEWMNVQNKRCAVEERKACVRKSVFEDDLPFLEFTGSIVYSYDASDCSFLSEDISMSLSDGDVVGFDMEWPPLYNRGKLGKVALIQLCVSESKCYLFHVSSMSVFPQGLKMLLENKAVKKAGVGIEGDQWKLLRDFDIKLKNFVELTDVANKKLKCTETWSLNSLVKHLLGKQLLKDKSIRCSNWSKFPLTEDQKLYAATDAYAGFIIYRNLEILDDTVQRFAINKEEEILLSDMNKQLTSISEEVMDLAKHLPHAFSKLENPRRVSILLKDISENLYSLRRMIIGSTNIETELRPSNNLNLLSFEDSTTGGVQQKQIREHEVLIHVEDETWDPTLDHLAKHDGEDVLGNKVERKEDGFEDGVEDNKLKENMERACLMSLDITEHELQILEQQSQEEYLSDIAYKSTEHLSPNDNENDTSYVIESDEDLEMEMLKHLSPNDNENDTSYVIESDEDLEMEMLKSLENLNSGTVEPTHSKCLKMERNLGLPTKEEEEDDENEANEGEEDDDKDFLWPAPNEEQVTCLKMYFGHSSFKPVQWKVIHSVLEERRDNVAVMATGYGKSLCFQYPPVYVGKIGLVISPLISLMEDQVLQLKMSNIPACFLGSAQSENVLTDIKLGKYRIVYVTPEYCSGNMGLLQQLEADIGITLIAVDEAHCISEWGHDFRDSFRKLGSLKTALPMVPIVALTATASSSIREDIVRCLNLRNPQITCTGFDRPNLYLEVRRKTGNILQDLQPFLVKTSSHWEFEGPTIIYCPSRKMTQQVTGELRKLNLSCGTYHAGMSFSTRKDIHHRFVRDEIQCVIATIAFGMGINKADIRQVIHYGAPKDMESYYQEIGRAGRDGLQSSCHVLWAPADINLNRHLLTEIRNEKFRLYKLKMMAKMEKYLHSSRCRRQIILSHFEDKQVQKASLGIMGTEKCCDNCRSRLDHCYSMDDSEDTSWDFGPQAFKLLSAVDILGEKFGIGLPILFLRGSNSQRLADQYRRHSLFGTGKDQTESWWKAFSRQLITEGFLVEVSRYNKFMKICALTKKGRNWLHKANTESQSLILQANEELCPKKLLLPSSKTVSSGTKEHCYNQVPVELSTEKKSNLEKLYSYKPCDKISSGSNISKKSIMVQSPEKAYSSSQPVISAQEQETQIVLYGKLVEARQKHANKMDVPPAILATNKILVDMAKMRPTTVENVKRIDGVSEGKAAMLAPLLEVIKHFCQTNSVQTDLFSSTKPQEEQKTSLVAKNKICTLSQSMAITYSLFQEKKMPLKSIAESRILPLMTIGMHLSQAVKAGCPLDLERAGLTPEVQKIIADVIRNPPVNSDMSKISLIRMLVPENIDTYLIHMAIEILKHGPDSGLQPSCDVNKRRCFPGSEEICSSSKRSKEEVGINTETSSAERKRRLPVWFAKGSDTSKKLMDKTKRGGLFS
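WRN at 20 nM final was preincubated with compound for 15 min at room temperature; reaction started with 100 nM forked duplex oligonucleotide carrying fluorophore and quencher plus 2 mM ATP (final). Unwinding followed kinetically by red fluorescence (ex 525/em 598 nm).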
RECQ1 inh-1: inhibitors of human RECQ1 DNA helicase; P46063; RECQ1 DNA unwinding, red fluorescence kinetic read; Potency, µM (titrated, usually from 57.3 µM), for inactives: at the top dose activity, negative = inhibition, usual class: inhibitors; 240,000 tested, 0.54% active; AID 2549;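 also: plate controls were vehicle for no effect and no enzyme for full effect; nearly all actives have a fitted effect of over 30% in size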
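RECQ1T1 50 nM; forked duplex (20 bp + 30-nt ss tails) 200 nM, ATP 2 mM final; pH 8.0, 2 mM MgCl2, 2.5 ug/ml poly(dI-dC); 15 min compound preincubation; discontinuous kinetic read over 2 h at RT.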
TR SRC2 fluor cs: counter-screen for TRb-SRC2 inhibitors: fluorescence interference. TRb/SRC2 Texas Red total fluorescence interference. Potency, µM (series often up to 106 µM), inactives show top-dose fluorescence change, negative = quenching. 280,000 tested, 0.29% active. AID 1479; active = well fitted curve in either direction with a large enough effect; inconclusive = small, poorly fitted or top-dose-only effect
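Flags fluorescent or light-absorbing compounds by total fluorescence, S + 2P, at 555 nm excitation and 632 nm emission. Mixture: 20 nM Texas Red SRC2 peptide, 0.6 uM human TRb LBD, 1 uM T3, 5% DMSO; compound exposure 5 h at ambient temperature.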
BLM helicase inh: Bloom syndrome helicase (human) inhibition; 350,000 tested, 0.2% active; AID 2528; P54132; Potency, µM (series often up to 56.1 µM), without a hit: at the top dose activity change, negative = inhibition, hits mostly inhibitors; recombinant BLM DNA unwinding, fluorescence dequenching;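 also: plate controls were vehicle for no effect and no enzyme for full effect; nearly all actives have a fitted effect of over 35% in size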
RECQ1 inh conf: confirmation of human RECQ1 helicase inhibitors; AID 2708; Potency, µM (highest dose often 229 µM), without a hit: at the highest dose activity change, negative = inhibition, actives largely listed as inhibitors; 610 tested, 28% active; RECQ1 helicase DNA unwinding, fluorescence; shares compounds with RECQ1 inh-1; also: nearly all actives have a fitted effect of over 45% in size
ADP FP counter: displaces ADP in a fluorescence polarization counter-screen for RECQ1 hits; shares compounds with RECQ1 inh-1; ADP fluorescence polarization displacement counterscreen; Potency, µM (highest dose often 228 µM), for inactives: top-dose activity change, negative = inhibition, actives largely listed as inhibitors; 530 tested, 27% active; AID 2711; also: nearly all actives have a fitted effect of over 45% in size
RECQ1 inh-2: blocks human RECQ1 DNA unwinding; recombinant RECQ1 DNA unwinding, red fluorescence; 1,100 tested, 15% active; Potency, µM (doses to about 119 µM), inactives show at the top dose activity, negative = inhibition, actives largely listed as inhibitors; shares compounds with RECQ1 inh-1; also: nearly all actives have a fitted effect of over 50% in size
An asterisk follows results filed as active; i = inactive; ? = inconclusive; nt = no result shown; ! = repeats disagree; [ ] = remark or other dose. Most compounds without a hit are left out; they make up all but 0.91% or so of the library. Unless noted, calls follow the shape of the dose curve; as a rule, active = well fitted curve in the direction sought with a large enough effect; inconclusive = small, poorly fitted or top-dose-only effect, or another doubt; inactive = no such curve, though single readings can be large; an effect the other way counts as inactive or inconclusive. Unless noted, % is scaled to controls: 0 for no effect and ±100 for the full control effect; potency is read from the fitted curve at half-maximal effect.

SMILES	APEX1 inh	TRb SRC2 PPI	WRN helicase inh	RECQ1 inh-1	TR SRC2 fluor cs	BLM helicase inh	others
O=C(NCC1CCCO1)c1cc(-c2ccco2)nc2ccccc12 (stereo unspecified)	?	1%	-28%	-4%	-4%	-14%
O=Cc1ccc(-c2cccc([N+](=O)[O-])c2)o1	19%	6%	-5%	-9%	-4%	-2%
Cc1cc(=O)[nH]c(SCC(=O)/C=C2\N(C)c3ccccc3C2(C)C)n1	-11%	23%[53 µM]	-31%	32µM*	19%[53 µM]	1%	RECQ1 inh-2=-50%
Cc1nc(C(=O)Nc2cccc(Cl)c2)nn1-c1cc(OC(C)C)c(Cl)cc1Cl	-4%	6%	-21%	35µM*	-2%	-9%	RECQ1 inh-2=-13%
Cc1cc(O)ccc1C1(c2ccc(O)cc2C)OC(=O)c2ccccc21	3%	-8%	-20%	-10%	1%	-9%
NC1=NC(=Nc2cccc(S(N)(=O)=O)c2)c2ccccc21	3%	5%	4%	20%	-3%	2%
CCN(CC)c1ccc(C(=O)c2ccccc2C(=O)O)c(O)c1	-1%	-4%	-9%	-8%	-5%	1%
COc1ccc(CNC(=O)c2ccc3c(c2)CCN3S(=O)(=O)c2ccc(C)cc2)cc1	nt	1%	nt	nt	1%	-3%
CCn1c(SCC(=O)Nc2nc(C)cs2)nnc1-c1ccoc1C	1%	-12%	-2%	-1%	-2%	-2%
Brc1cc2c(cc1Br)OCCOCCOCCOCCO2	4%	-12%	?	-2%	-1%	-3%
Cc1cc(C(=O)c2ccccc2)cc(C)c1O	nt	nt	37%	nt	nt	nt
CCOC(=O)Cc1cc(=O)n(-c2nc3ccccc3s2)[nH]1	?	1%	-29%[57.1 µM]	?	-7%	-17%	RECQ1 inh-2=-22%
Cc1ccc(Nc2nc(Nc3ccc(Cl)cc3)nc(N3CCOCC3)n2)cc1	nt	nt	nt	nt	nt	nt	RECQ1 inh conf=-15%[69.1 µM]
CCN(CC)CCN(C(=O)c1ccco1)c1nc2c(C)cccc2s1	nt	-2%	nt	nt	2%	61%
COC(=O)C(N)Cc1ccc(O)c(O)c1 (stereo unspecified)	?	4%	-9%	-16%	2%	-4%
O=C(O)/C=C/C(=O)NCc1csc2ccccc12	-3%	0%	-9%	-3%	-3%	-6%
CN(C)/C=C/C(=O)c1cc(F)cc(C(F)(F)F)c1	4%	-7%	-12%[57.1 µM]	i	-3%	-7%
Cc1nnc(NC(=O)C2CC(=O)N(c3ccc4c(c3)OCCO4)C2)s1 (stereo unspecified)	-21%	nt	-2%	nt	nt	nt
O=C1NC(=S)S/C1=C\c1ccc(SCc2ccco2)o1	1.8µM*	?	8.9µM*	5µM*	?	?	RECQ1 inh conf=40µM*
COC(=O)c1ccc(Cn2c(=O)cc(C)c3c(C)nn(C)c32)cc1	nt	4%	nt	nt	-4%	-19%
CC1CCc2sc(C(=O)NNC(=S)NC3CC3)cc2C1 (stereo unspecified)	9%	nt	5%	nt	nt	0%
COc1cc(/C=N/N2C(=O)CSC2=S)ccc1O	4%	9%	?	?	7%	-1%	RECQ1 inh-2=?
CCN(CC)S(=O)(=O)c1ccc2c(c1)nc(CCC(=O)O)n2CC	-1%	3%	-1%	i	1%	4%	RECQ1 inh conf=10%;ADP FP counter=5%
CN(C(=S)Nc1ccc(Oc2ccccc2)cc1)c1ccc(O)cc1	13%	4%	?	-6%	-1%	-12%
COc1ccccc1OCC(=O)Nc1ccc(C(=O)Nc2ccccc2C(=O)O)cc1	nt	nt	-3%	nt	nt	nt
SMILES	APEX1 inh	TRb SRC2 PPI	WRN helicase inh	RECQ1 inh-1	TR SRC2 fluor cs	BLM helicase inh	others
O=C(COC(=O)c1cc(-c2cccs2)nc2ccccc12)NCc1ccco1	-9%	0%	?	-2%	0%	-16%
CCOC(=O)/C(=C/C=C1\Sc2cc(OCC)c(OCC)cc2N1CC)C(C)=O	?	-9%	-15%	10µM*	16%	-1%	RECQ1 inh conf=?;ADP FP counter=45µM*
Cc1cc(C)n(-c2nc3ccccc3s2)n1	3%	13%	-2%	16%	-1%	1%
CC/C(=C/c1sc2ccc(C)cc2[n+]1CCCS(=O)(=O)[O-])SC	-10%	?	-14%	?	45µM*[fluorescent]	-3%	RECQ1 inh-2=-4%
O=C(O)c1cc(-c2ccc(C(F)(F)F)cc2)nc2n[nH]c(-c3ccccc3)c12	nt	-10%	nt	nt	0%	-6%
C=CCn1c(O)c(N=NC(=O)CNC(=O)/C=C/c2ccco2)c2ccccc21	?	-8%	?	?	-11%	?	RECQ1 inh-2=?
O=C(CSc1nnc(-c2cnccn2)n1Cc1ccco1)c1ccccc1	0%	8%	-11%	12%	1%	0%
Cc1ccn2c(=O)c(C(=O)NC(C)c3ccccc3)c(O)nc2c1 (stereo unspecified)	nt	-5%	nt	nt	3%	0%
Cc1cc(C)n2c(Nc3ccc(C(C)C)cc3)c(-c3ccsc3)nc2n1	nt	5%	nt	nt	-2%	-6%
O=C(O)CCCC(=O)N1CCc2cc(S(=O)(=O)N3CCc4ccccc43)ccc21	-1%	-12%	-4%	-2%	-3%	1%	RECQ1 inh conf=12%;ADP FP counter=8%
Cc1ccc([N+](=O)[O-])cc1N	2%	0%[201 µM]	-3%	-8%	-2%[201 µM]	-1%
N#Cc1c(-c2ccc(-c3ccccc3)cc2)no[n+]1[O-]	-7%	nt	nt	nt	nt	nt
O=c1/c(=C/c2ccco2)sc2nc3cc(Br)cnc3n12	14%	nt	nt	nt	nt	nt
